Reference: publication PMC7862700, “An all-to-all approach to the identification of sequence-specific readers for epigenetic DNA modifications on cytosine”

Assays:
Assay in all cases: DAPPL (digital affinity profiling via proximity ligation, sequencing); 10 mM Tris-HCl pH 7.5, 50 mM NaCl, 1 mM DTT, 4% glycerol, room temperature, 30 min; GST-TFs on glutathione beads, 16-mer random dsDNA library, 0.1% formaldehyde crosslink after washing; high values mean tight binding
Details in all cases: protein: recombinant; tags: N-terminal GST; dsDNA, one strand shown
[1] = molecular target: T1, FLI1 (Homo sapiens, UniProt Q01543 1-452)
T1 sequence: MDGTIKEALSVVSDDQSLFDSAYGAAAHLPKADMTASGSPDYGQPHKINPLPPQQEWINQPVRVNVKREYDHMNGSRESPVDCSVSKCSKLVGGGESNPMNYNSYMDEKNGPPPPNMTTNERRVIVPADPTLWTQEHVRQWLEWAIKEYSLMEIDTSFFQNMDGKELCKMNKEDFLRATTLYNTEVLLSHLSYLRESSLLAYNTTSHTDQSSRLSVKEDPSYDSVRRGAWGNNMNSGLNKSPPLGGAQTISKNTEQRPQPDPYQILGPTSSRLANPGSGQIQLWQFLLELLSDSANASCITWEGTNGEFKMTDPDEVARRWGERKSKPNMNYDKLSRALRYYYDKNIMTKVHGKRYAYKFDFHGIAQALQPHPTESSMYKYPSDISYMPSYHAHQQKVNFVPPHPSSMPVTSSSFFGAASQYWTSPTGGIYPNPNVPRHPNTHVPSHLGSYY
Method in brief: (§1)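 Beads coated with glutathione captured GST-fused human transcription factors that had been expressed in yeast, and the factors were then given DNA barcodes and pooled with a tag-only sample. The pools were incubated with 200 nmole of a random double-stranded 16-mer DNA library in Tris/NaCl/DTT/glycerol buffer for 30 min at room temperature, washed, crosslinked with 0.1% formaldehyde and proximity-ligated with BsaI/T4 ligase at 37 °C for 1 h. PCR amplification and Illumina NextSeq500 sequencing came last. Binding signal is each hexamer's read frequency for a factor divided by its frequency for the tag-only sample.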

[2] = molecular target: T2, ELK1 (Homo sapiens, UniProt P19419 1-428)
T2 sequence: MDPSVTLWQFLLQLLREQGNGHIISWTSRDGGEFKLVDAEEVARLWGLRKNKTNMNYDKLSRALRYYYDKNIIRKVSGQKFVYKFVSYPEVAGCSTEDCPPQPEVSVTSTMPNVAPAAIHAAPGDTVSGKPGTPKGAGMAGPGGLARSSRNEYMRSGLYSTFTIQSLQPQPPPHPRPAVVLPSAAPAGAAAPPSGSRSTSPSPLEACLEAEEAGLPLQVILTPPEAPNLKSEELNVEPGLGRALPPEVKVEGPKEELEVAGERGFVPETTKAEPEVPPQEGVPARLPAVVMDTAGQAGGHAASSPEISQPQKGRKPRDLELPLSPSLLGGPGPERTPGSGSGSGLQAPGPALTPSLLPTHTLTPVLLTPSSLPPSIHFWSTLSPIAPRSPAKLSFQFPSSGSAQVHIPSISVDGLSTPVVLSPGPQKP
Method in brief: as §1

[3] = molecular target: T3, GABPA (Homo sapiens, UniProt Q06546 1-454)
T3 sequence: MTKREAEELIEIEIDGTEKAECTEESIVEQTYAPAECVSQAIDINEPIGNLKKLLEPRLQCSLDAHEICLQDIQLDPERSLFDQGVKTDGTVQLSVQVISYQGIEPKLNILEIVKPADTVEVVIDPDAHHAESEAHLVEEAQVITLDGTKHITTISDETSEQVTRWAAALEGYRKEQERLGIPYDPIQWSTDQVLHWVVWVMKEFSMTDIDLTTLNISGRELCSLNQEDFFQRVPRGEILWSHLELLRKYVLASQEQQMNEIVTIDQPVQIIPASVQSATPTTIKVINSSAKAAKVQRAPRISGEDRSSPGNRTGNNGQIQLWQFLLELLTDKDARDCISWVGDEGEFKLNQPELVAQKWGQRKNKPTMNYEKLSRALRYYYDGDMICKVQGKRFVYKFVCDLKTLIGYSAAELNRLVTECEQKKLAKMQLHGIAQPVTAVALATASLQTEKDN
Method in brief: as §1

[4] = molecular target: T4, ERG (Homo sapiens, UniProt P11308 1-479)
T4 sequence: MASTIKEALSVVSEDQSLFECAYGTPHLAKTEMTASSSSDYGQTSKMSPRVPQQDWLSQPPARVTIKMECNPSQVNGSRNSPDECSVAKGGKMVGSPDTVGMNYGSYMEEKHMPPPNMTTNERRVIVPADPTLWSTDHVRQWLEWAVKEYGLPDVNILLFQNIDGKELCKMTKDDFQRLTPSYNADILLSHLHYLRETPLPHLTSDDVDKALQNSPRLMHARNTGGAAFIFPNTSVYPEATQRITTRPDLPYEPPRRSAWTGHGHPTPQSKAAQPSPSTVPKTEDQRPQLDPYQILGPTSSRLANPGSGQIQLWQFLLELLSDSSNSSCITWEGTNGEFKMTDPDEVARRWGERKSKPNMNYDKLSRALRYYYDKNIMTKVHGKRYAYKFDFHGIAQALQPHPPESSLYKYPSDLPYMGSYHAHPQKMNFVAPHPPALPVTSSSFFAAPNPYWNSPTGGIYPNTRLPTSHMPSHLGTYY
Method in brief: as §1

[5] = molecular target: ELF1 (Homo sapiens, UniProt P32519 1-619)
Sequence of ELF1 (P32519 whole entry): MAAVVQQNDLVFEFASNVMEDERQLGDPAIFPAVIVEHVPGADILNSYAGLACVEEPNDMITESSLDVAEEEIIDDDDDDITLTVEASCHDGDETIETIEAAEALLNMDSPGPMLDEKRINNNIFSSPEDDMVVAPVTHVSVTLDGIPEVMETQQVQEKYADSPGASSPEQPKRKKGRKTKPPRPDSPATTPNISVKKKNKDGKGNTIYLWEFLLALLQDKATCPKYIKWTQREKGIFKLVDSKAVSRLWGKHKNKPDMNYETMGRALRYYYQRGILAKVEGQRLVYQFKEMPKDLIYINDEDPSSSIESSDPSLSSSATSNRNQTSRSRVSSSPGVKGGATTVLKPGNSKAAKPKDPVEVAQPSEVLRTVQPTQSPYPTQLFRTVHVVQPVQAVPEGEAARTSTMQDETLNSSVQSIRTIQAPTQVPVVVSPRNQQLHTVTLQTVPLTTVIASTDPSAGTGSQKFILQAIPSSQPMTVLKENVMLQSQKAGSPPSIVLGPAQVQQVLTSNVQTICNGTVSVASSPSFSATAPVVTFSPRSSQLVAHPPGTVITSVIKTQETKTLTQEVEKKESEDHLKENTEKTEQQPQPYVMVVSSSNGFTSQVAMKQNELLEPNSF
Method in brief: as §1

[6] = molecular target: T5, EHF (Homo sapiens, UniProt Q9NZC4 1-300)
T5 sequence: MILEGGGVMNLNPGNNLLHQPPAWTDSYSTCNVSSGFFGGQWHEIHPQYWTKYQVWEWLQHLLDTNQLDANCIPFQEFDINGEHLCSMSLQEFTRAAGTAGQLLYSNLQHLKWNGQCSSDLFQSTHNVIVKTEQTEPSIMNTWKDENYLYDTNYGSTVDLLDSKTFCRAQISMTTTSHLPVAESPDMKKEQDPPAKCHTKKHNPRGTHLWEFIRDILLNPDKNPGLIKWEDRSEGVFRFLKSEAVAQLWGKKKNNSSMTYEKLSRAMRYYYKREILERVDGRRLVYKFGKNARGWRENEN
Method in brief: as §1

[7] = molecular target: SPI1 (Homo sapiens, UniProt P17947 1-270)
Method in brief: as §1

[8] = molecular target: SPIB (Homo sapiens, UniProt Q01892 1-262)
Sequence of SPIB (Q01892 whole entry): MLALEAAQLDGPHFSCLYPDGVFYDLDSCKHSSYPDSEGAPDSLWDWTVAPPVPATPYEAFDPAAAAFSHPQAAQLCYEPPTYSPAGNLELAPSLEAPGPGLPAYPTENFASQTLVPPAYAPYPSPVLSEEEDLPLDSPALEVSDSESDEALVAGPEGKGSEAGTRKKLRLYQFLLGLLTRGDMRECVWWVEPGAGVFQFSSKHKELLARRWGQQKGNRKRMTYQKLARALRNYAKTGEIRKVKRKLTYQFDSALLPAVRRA
Method in brief: as §1

[9] = molecular target: T6, ELK3 (Homo sapiens, UniProt P41970 1-407)
T6 sequence: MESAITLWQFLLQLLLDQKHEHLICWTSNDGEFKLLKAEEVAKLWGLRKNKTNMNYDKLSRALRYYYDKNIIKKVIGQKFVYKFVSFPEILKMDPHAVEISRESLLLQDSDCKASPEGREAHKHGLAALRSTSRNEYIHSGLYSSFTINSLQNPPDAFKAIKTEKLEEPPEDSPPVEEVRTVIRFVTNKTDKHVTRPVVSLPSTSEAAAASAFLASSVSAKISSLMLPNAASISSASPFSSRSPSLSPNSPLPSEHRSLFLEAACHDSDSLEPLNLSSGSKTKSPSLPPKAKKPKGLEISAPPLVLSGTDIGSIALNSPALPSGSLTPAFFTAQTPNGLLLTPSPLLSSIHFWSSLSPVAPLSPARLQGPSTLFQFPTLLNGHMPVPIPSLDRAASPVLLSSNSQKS
Method in brief: as §1

[10] = molecular target: T7, FEV (Homo sapiens, UniProt Q99581 1-238)
T7 sequence: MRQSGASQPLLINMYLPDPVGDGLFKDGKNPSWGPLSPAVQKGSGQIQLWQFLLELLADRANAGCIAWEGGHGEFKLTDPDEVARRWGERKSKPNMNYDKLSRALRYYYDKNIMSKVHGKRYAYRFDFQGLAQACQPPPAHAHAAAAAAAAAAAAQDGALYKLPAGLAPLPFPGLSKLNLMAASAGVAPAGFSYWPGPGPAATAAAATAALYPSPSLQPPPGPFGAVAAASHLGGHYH
Method in brief: as §1

[11] = molecular target: ETV5 (Homo sapiens, UniProt P41161 1-510)
Sequence of ETV5 (P41161 whole entry): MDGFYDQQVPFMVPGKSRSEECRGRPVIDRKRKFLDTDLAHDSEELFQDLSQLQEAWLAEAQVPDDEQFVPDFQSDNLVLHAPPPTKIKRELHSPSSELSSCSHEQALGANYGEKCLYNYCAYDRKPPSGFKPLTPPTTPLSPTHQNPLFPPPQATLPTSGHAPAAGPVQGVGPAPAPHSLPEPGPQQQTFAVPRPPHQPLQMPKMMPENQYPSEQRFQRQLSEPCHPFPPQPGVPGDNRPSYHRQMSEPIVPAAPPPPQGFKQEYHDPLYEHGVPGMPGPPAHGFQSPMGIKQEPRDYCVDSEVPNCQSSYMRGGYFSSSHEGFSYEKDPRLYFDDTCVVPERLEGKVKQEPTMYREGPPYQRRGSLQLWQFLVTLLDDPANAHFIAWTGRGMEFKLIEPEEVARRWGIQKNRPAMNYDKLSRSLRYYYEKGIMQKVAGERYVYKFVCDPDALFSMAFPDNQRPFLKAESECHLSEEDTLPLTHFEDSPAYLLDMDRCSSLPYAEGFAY
Method in brief: as §1

[12] = molecular target: T8, SPIC (Homo sapiens, UniProt Q8N5J4 1-248)
T8 sequence: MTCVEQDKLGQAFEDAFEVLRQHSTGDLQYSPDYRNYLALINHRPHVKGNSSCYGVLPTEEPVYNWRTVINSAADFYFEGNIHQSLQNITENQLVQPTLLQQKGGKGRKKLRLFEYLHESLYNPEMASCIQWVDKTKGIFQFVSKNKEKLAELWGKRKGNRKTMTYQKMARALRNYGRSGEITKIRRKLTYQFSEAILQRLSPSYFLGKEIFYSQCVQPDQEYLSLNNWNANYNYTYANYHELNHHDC
Method in brief: as §1

[13] = molecular target: ELF4 (Homo sapiens, UniProt Q99607 1-663)
Sequence of ELF4 (Q99607 whole entry): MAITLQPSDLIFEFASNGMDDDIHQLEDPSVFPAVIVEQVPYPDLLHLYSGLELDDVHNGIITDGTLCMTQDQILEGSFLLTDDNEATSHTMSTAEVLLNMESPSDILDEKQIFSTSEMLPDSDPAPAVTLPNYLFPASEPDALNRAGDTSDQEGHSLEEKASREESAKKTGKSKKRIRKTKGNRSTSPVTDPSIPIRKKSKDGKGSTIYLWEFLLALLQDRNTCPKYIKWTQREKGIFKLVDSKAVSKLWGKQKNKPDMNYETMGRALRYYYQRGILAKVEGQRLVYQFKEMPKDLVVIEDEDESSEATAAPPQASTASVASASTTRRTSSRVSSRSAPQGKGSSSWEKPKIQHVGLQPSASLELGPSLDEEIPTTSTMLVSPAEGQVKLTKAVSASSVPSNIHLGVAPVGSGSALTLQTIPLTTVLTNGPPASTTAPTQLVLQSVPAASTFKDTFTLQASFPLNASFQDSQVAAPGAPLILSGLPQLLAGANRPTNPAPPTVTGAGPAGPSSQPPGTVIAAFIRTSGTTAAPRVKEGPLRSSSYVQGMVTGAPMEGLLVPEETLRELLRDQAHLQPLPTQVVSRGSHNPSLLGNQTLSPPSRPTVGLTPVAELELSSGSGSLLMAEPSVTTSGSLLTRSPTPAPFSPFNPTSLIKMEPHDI
Method in brief: as §1

[14] = molecular target: T9, ELK4 (Homo sapiens, UniProt P28324-2 1-405)
T9 sequence: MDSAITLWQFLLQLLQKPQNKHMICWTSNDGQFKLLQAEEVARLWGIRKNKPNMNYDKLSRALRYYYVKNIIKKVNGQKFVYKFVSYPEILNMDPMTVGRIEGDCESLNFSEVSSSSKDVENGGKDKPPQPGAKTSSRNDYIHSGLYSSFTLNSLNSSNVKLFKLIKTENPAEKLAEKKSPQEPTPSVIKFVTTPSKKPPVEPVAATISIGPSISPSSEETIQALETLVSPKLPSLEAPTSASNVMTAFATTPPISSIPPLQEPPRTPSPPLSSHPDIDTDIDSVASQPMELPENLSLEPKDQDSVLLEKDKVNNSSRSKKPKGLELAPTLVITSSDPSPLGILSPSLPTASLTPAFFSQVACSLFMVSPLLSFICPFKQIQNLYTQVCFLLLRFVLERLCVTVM
Method in brief: as §1

[15] = molecular target: T10, ETV2 (Homo sapiens, UniProt O00321 1-342)
T10 sequence: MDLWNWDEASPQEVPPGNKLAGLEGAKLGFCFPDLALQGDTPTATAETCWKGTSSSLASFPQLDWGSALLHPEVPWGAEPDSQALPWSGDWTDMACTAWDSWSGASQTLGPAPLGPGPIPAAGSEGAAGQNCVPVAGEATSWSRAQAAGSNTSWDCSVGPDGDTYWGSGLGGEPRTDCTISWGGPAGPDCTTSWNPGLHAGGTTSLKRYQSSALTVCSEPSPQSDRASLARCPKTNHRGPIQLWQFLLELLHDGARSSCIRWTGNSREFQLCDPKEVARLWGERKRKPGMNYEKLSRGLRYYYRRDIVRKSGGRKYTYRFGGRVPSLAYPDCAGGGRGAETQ
Method in brief: as §1

[16] = molecular target: T11, ELF3 (Homo sapiens, UniProt P78545 1-371)
T11 sequence: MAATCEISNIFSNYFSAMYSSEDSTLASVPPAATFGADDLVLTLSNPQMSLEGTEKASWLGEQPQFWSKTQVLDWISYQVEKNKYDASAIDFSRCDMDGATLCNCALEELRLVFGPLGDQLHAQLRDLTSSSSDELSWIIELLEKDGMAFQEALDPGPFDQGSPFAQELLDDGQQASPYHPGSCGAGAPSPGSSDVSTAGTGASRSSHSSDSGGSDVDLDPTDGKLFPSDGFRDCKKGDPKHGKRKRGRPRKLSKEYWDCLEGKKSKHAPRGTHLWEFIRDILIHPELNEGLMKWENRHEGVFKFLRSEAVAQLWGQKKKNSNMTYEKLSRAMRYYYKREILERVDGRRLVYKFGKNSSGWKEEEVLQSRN
Method in brief: as §1

[17] = molecular target: ETV1 (Homo sapiens, UniProt P50549 1-477)
Sequence of ETV1 (P50549 whole entry): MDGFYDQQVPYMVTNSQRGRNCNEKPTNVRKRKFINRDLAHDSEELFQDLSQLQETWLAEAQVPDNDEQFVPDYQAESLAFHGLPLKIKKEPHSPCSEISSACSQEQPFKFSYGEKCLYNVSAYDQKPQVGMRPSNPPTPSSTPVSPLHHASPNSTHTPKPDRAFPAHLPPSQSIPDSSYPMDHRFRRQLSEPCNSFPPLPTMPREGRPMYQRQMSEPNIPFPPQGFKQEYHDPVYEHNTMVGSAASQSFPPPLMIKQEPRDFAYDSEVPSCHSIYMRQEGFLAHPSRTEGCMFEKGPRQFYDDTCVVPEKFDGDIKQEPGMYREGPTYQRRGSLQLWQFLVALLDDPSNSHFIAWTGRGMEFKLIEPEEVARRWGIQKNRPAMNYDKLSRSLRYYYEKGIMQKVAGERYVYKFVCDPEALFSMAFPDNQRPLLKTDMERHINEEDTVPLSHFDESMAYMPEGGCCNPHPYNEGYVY
Method in brief: as §1

Sequence | binding signal [1] | binding signal [2] | binding signal [3] | binding signal [4] | binding signal [5] | binding signal [6] | binding signal [7] | binding signal [8] | binding signal [9] | binding signal [10] | binding signal [11] | binding signal [12] | binding signal [13] | binding signal [14] | binding signal [15] | binding signal [16] | binding signal [17]
CTGTCA | 1.21 fold enrichment (6-mer frequency, TF over GST control) | 1.11 fold enrichment (6-mer frequency, TF over GST control) | 1.2 fold enrichment (6-mer frequency, TF over GST control) | 1.14 fold enrichment (6-mer frequency, TF over GST control) | 1.19 fold enrichment (6-mer frequency, TF over GST control) | 1.12 fold enrichment (6-mer frequency, TF over GST control) | 1.1 fold enrichment (6-mer frequency, TF over GST control) | 1.15 fold enrichment (6-mer frequency, TF over GST control) | 1.08 fold enrichment (6-mer frequency, TF over GST control) | 1.03 fold enrichment (6-mer frequency, TF over GST control) | 1.06 fold enrichment (6-mer frequency, TF over GST control) | 1.27 fold enrichment (6-mer frequency, TF over GST control) | 1.13 fold enrichment (6-mer frequency, TF over GST control) | 1.27 fold enrichment (6-mer frequency, TF over GST control) | 1.19 fold enrichment (6-mer frequency, TF over GST control) | 1.16 fold enrichment (6-mer frequency, TF over GST control) | 1.14 fold enrichment (6-mer frequency, TF over GST control)
GTGACC | 1.29 fold enrichment (6-mer frequency, TF over GST control) | 1.27 fold enrichment (6-mer frequency, TF over GST control) | 1.18 fold enrichment (6-mer frequency, TF over GST control) | 1.24 fold enrichment (6-mer frequency, TF over GST control) | 1.25 fold enrichment (6-mer frequency, TF over GST control) | 1.36 fold enrichment (6-mer frequency, TF over GST control) | 1.32 fold enrichment (6-mer frequency, TF over GST control) | 1.24 fold enrichment (6-mer frequency, TF over GST control) | 1.03 fold enrichment (6-mer frequency, TF over GST control) | 1.36 fold enrichment (6-mer frequency, TF over GST control) | 1.22 fold enrichment (6-mer frequency, TF over GST control) | 1.34 fold enrichment (6-mer frequency, TF over GST control) | 1.27 fold enrichment (6-mer frequency, TF over GST control) | 1.36 fold enrichment (6-mer frequency, TF over GST control) | 1.12 fold enrichment (6-mer frequency, TF over GST control) | 1.3 fold enrichment (6-mer frequency, TF over GST control) | 1.24 fold enrichment (6-mer frequency, TF over GST control)
CGGCAT | 1.07 fold enrichment (6-mer frequency, TF over GST control) | 1.13 fold enrichment (6-mer frequency, TF over GST control) | 1.07 fold enrichment (6-mer frequency, TF over GST control) | 1.11 fold enrichment (6-mer frequency, TF over GST control) | 1.08 fold enrichment (6-mer frequency, TF over GST control) | 1.09 fold enrichment (6-mer frequency, TF over GST control) | 1.13 fold enrichment (6-mer frequency, TF over GST control) | 1.19 fold enrichment (6-mer frequency, TF over GST control) | 1.09 fold enrichment (6-mer frequency, TF over GST control) | 1.09 fold enrichment (6-mer frequency, TF over GST control) | 1.13 fold enrichment (6-mer frequency, TF over GST control) | 1.18 fold enrichment (6-mer frequency, TF over GST control) | 1.06 fold enrichment (6-mer frequency, TF over GST control) | 1.1 fold enrichment (6-mer frequency, TF over GST control) | 1.25 fold enrichment (6-mer frequency, TF over GST control) | 1.02 fold enrichment (6-mer frequency, TF over GST control) | 1.19 fold enrichment (6-mer frequency, TF over GST control)
